Measurements published in PubChem BioAssay AID1159580 (chemical genetic matrix, 2015).
Screen size: about 5,500 compounds; about 2,000 (36%) were called active. Another 18% or so got no clear call; they are omitted. Cut-off read from the data, not from the text of the source: active = normalized growth mostly below about 0.91 (no sharp cut-off); inconclusive = no clear call, values can overlap the other calls; inactive = mostly above about 0.92. Some of the results follow.

Experiment: chemical genetic growth profiling, strain panel (AID 1159580);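 note: tested at 20 µM; growth read once vehicle control cultures reached saturation at 30 °C; 1 = growth at the plate median or of vehicle wells; lower values mean less growth of the strain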
Settings: S. cerevisiae deletion strains, growth OD

Measured: normalized growth

OCc1c[nH]c2ccccc12
inactive: locus YAL021C, strain ccr4, stronger effect = lower value 0.949 | locus YAL026C, strain drs2, stronger effect = lower value 0.991 | locus YAL030W, strain snc1, stronger effect = lower value 0.979 | locus YBL061C, strain skt5, stronger effect = lower value 0.969 | locus YBR009C, strain hhf1, stronger effect = lower value 0.926 | locus YBR023C, strain chs3, stronger effect = lower value 0.955 | locus YBR171W, strain sec66, stronger effect = lower value 0.977 | locus YBR231C, strain swc5, stronger effect = lower value 0.953 | locus YBR279W, strain paf1, stronger effect = lower value 0.956 | locus YCL016C, strain dcc1, stronger effect = lower value 0.957 | locus YCL061C, strain MRC1, stronger effect = lower value 1.01 | locus YCL069W, strain vba3, stronger effect = lower value 0.976 | locus YCR088W, strain abp1, stronger effect = lower value 0.971 | locus YDL005C, strain med2, stronger effect = lower value 0.989 | locus YDL040C, strain nat1, stronger effect = lower value 0.981 | locus YDR001C, strain nth1, stronger effect = lower value 0.99 | locus YDR069C, strain doa4, stronger effect = lower value 0.974 | locus YDR159W, strain sac3, stronger effect = lower value 0.88 | locus YDR195W, strain ref2 1 | locus YDR297W, strain sur2, stronger effect = lower value 0.956 | locus YDR334W, strain swr1, stronger effect = lower value 1 | locus YDR335W, strain msn5, stronger effect = lower value 0.984 | locus YDR392W, strain spt3, stronger effect = lower value 0.856 | locus YEL037C, strain rad23, stronger effect = lower value 0.978 | locus YEL061C, strain CIN8 (second series), stronger effect = lower value 0.975 | locus YER015W, strain faa2, stronger effect = lower value 0.943 | locus YER016W, strain bim1, stronger effect = lower value 0.977 | locus YER111C, strain swi4, stronger effect = lower value 0.992 | locus YER155C, strain BEM2 (second series), stronger effect = lower value 0.966 | locus YFR010W, strain ubp6, stronger effect = lower value 0.984 | locus YGL167C, strain pmr1, stronger effect = lower value 0.978 | locus YGL173C, strain kem1, stronger effect = lower value 0.96 | locus YGL227W, strain vid30, stronger effect = lower value 0.983 | locus YGL240W, strain doc1, stronger effect = lower value 0.911 | locus YGL253W, strain hxk2, stronger effect = lower value 0.98 | locus YHR013C, strain ard1, stronger effect = lower value 0.955 | locus YHR027C, strain rpn1, stronger effect = lower value 0.96 | locus YHR030C, strain SLT2, stronger effect = lower value 1.02 | locus YHR079C, strain IRE1, stronger effect = lower value 1.05 | locus YHR142W, strain chs7, stronger effect = lower value 0.948 | locus YJL092W, strain hpr5, stronger effect = lower value 0.979 | locus YJL095W, strain BCK1 (second series), stronger effect = lower value 0.944 | locus YJL095W, strain BCK1, stronger effect = lower value 0.979 | locus YJL115W, strain asf1, stronger effect = lower value 0.981 | locus YJL129C, strain trk1, stronger effect = lower value 0.879 | locus YJL154C, strain vps35, stronger effect = lower value 0.987 | locus YJL187C, strain SWE1, stronger effect = lower value 0.958 | locus YJR066W, strain TOR1, stronger effect = lower value 0.961 | locus YKL160W, strain elf1, stronger effect = lower value 0.907 | locus YKR026C, strain gcn3, stronger effect = lower value 0.998 | locus YKR091W, strain srl3, stronger effect = lower value 0.99 | locus YLL001W, strain dnm1, stronger effect = lower value 1 | locus YLL026W, stronger effect = lower value 0.976 | locus YLL041C, strain sdh2, stronger effect = lower value 0.979 | locus YLR113W, strain HOG1, stronger effect = lower value 1 | locus YLR258W, strain gsy2, stronger effect = lower value 0.939 | locus YLR357W, strain rsc2, stronger effect = lower value 0.977 | locus YLR370C, strain arc18, stronger effect = lower value 0.982 | locus YLR384C, strain iki3, stronger effect = lower value 0.976 | locus YMR058W, strain fet3, stronger effect = lower value 0.991 | locus YMR125W, strain sto1, stronger effect = lower value 0.974 | locus YMR129W, stronger effect = lower value 1 | locus YMR231W, strain pep5, stronger effect = lower value 0.968 | locus YNL183C, strain NPR1, stronger effect = lower value 0.931 | locus YNL209W, strain ssb2, stronger effect = lower value 0.969 | locus YNL248C, strain rpa49, stronger effect = lower value 0.997 | locus YNL322C, strain KRE1 (second series), stronger effect = lower value 0.996 | locus YNR049C, strain mso1, stronger effect = lower value 0.99 | locus YOR070C, strain gyp1, stronger effect = lower value 0.93 | locus YOR080W, strain dia2, stronger effect = lower value 1 | locus YOR083W, strain WHI5, stronger effect = lower value 0.987 | locus YOR231W, strain MKK1, stronger effect = lower value 1.04 | locus YOR265W, strain rbl2, stronger effect = lower value 0.972 | locus YOR270C, strain vph1, stronger effect = lower value 0.974 | locus YOR290C, strain snf2, stronger effect = lower value 0.963 | locus YPL078C, strain atp4, stronger effect = lower value 0.983 | locus YPL106C, strain sse1, stronger effect = lower value 0.952 | locus YPL256C, strain CLN2, stronger effect = lower value 1.08
active: locus YCL011C, strain gbp2, stronger effect = lower value 0.815 | locus YDR137W, strain rgp1, stronger effect = lower value 0.741 | locus YEL003W, strain gim4, stronger effect = lower value 0.8 | locus YJL164C, strain tpk1, stronger effect = lower value 0.895 | locus YJL166W, strain qcr8, stronger effect = lower value 0.779 | locus YLR221C, strain rsa3, stronger effect = lower value 0.862 | locus YLR262C, strain YPT6 (second series), stronger effect = lower value 0.663 | locus YLR320W, strain mms22, stronger effect = lower value 0.742 | locus YLR342W, strain FKS1, stronger effect = lower value 0.905 | locus YML120C, strain ndi1, stronger effect = lower value 0.902 | locus YMR205C, strain PFK2, stronger effect = lower value 0.849 | locus YNL071W, strain lat1, stronger effect = lower value 0.622 | locus YOR001W, strain rrp6, stronger effect = lower value 0.854 | locus YOR106W, strain vam3, stronger effect = lower value 0.702 | locus YPL051W, strain arl3, stronger effect = lower value 0.791 | locus YPL240C, strain hsp82, stronger effect = lower value 0.914
